In PMC7862700, “An all-to-all approach to the identification of sequence-specific readers for epigenetic DNA modifications on cytosine”:

Key:
Experiment in all cases: DAPPL (digital affinity profiling via proximity ligation, sequencing); 10 mM Tris-HCl pH 7.5, 50 mM NaCl, 1 mM DTT, 4% glycerol, room temperature, 30 min; GST-TFs on glutathione beads, 16-mer random dsDNA library, 0.1% formaldehyde crosslink after washing; high values mean tight binding
FLI1 = target: T1, FLI1 (Homo sapiens, UniProt Q01543 1-452); conditions: protein: recombinant; tags: N-terminal GST; dsDNA, one strand shown
T1 sequence: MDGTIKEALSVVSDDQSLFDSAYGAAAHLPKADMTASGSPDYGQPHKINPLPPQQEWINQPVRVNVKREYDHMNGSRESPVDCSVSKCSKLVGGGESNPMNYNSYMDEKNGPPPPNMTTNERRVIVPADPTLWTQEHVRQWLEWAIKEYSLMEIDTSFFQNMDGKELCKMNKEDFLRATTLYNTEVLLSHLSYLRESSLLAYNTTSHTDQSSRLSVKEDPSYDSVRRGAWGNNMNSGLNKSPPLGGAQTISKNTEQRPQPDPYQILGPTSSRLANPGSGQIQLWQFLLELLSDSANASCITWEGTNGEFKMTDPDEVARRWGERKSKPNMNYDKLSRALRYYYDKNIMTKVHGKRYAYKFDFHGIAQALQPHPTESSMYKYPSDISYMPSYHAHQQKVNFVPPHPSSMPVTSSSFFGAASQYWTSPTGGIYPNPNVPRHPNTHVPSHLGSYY
Summary of the method: (§1)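 A tag-only sample was pooled with DNA-barcoded human transcription factors that had been expressed in yeast as GST fusions and captured on glutathione beads. The pools were incubated for 30 min at room temperature with 200 nmole of a random double-stranded 16-mer DNA library in Tris/NaCl/DTT/glycerol buffer, then washed, crosslinked with 0.1% formaldehyde, proximity-ligated (BsaI/T4 ligase, 1 h, 37 °C), PCR-amplified and sequenced on an Illumina NextSeq500. Binding signal is each hexamer's read frequency for a factor divided by its frequency for the tag-only sample.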

ELK1 = target: T2, ELK1 (Homo sapiens, UniProt P19419 1-428); conditions: protein: recombinant; tags: N-terminal GST; dsDNA, one strand shown
T2 sequence: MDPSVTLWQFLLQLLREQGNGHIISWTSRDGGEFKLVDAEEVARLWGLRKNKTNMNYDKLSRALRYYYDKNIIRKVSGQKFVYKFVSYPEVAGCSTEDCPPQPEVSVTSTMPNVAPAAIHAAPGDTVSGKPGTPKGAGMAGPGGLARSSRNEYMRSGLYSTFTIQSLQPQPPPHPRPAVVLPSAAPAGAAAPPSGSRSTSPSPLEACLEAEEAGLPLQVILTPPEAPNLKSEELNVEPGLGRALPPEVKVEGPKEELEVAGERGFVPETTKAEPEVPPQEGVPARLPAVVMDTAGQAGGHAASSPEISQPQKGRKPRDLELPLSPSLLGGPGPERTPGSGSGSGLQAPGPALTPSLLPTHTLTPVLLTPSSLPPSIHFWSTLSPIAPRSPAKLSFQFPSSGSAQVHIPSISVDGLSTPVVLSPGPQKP
Summary of the method: as §1

GABPA = target: T3, GABPA (Homo sapiens, UniProt Q06546 1-454); conditions: protein: recombinant; tags: N-terminal GST; dsDNA, one strand shown
T3 sequence: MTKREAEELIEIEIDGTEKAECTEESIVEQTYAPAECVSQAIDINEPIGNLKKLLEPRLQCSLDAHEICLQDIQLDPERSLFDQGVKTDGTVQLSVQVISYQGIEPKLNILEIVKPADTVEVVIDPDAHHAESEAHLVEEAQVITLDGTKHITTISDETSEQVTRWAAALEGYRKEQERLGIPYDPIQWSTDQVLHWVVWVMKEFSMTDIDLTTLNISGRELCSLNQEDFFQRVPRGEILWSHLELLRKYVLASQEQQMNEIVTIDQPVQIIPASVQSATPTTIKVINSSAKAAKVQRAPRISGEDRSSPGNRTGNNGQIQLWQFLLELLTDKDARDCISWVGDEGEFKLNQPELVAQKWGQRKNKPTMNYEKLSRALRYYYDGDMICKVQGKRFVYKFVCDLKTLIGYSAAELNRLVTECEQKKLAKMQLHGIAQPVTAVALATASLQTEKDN
Summary of the method: as §1

ERG = target: T4, ERG (Homo sapiens, UniProt P11308 1-479); conditions: protein: recombinant; tags: N-terminal GST; dsDNA, one strand shown
T4 sequence: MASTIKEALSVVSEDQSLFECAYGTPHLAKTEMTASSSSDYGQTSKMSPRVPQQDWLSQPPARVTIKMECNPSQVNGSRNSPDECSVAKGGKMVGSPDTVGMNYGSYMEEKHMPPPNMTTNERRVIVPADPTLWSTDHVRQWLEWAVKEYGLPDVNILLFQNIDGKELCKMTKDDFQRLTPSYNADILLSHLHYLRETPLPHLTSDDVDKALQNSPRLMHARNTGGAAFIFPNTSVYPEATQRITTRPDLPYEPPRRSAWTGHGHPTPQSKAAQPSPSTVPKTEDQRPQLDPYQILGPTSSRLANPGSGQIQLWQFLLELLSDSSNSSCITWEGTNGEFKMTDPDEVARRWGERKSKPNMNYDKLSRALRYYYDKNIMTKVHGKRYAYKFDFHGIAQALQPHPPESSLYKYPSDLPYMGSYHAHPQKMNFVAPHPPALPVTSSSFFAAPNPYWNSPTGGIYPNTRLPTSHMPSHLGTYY
Summary of the method: as §1

ELF1 = ELF1 (Homo sapiens, UniProt P32519 1-619); conditions: protein: recombinant; tags: N-terminal GST; dsDNA, one strand shown
Sequence of ELF1 (P32519 whole entry): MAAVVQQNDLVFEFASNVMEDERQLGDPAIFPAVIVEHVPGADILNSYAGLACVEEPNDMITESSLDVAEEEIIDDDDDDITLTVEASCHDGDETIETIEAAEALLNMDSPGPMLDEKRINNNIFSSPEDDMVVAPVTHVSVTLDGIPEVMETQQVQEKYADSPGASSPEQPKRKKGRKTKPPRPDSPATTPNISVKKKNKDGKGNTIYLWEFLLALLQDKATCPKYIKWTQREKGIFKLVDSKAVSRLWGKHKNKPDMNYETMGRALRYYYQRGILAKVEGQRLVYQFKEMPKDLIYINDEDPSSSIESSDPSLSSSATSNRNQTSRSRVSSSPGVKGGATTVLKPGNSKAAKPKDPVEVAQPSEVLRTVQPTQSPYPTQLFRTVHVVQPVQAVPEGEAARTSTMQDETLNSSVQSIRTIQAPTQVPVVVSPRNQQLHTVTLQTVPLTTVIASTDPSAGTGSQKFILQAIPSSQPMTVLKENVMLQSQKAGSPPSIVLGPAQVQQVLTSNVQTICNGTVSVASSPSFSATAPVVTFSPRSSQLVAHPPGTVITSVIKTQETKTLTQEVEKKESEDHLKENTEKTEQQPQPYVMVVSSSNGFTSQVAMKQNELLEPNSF
Summary of the method: as §1

EHF = target: T5, EHF (Homo sapiens, UniProt Q9NZC4 1-300); conditions: protein: recombinant; tags: N-terminal GST; dsDNA, one strand shown
T5 sequence: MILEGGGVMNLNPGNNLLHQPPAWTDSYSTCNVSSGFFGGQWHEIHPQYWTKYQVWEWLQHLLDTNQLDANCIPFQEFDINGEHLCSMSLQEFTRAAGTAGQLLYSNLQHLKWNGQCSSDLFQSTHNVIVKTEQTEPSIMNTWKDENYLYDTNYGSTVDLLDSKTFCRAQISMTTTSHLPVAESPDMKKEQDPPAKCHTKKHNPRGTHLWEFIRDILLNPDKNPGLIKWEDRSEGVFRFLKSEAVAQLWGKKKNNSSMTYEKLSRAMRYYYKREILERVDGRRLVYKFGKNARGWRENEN
Summary of the method: as §1

SPI1 = SPI1 (Homo sapiens, UniProt P17947 1-270); conditions: protein: recombinant; tags: N-terminal GST; dsDNA, one strand shown
Summary of the method: as §1

SPIB = SPIB (Homo sapiens, UniProt Q01892 1-262); conditions: protein: recombinant; tags: N-terminal GST; dsDNA, one strand shown
Sequence of SPIB (Q01892 whole entry): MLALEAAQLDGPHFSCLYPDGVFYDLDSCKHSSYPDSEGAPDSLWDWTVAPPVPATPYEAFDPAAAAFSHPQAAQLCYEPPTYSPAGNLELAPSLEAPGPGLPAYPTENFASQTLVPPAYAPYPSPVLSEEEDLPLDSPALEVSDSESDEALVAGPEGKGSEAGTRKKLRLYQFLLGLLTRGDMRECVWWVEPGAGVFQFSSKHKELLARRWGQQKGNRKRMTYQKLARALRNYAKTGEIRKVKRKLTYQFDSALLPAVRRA
Summary of the method: as §1

ELK3 = target: T6, ELK3 (Homo sapiens, UniProt P41970 1-407); conditions: protein: recombinant; tags: N-terminal GST; dsDNA, one strand shown
T6 sequence: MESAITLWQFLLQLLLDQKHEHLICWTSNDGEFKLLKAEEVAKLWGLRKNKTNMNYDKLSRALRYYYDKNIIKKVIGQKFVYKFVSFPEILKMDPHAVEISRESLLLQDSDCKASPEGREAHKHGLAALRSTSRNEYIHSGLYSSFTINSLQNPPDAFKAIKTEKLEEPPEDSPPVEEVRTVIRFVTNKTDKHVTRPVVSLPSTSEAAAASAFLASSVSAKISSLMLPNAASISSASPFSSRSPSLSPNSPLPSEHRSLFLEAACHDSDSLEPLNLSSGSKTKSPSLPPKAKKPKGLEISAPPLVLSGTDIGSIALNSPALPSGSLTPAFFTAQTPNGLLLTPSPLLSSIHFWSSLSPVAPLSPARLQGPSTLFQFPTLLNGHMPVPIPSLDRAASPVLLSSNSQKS
Summary of the method: as §1

FEV = target: T7, FEV (Homo sapiens, UniProt Q99581 1-238); conditions: protein: recombinant; tags: N-terminal GST; dsDNA, one strand shown
T7 sequence: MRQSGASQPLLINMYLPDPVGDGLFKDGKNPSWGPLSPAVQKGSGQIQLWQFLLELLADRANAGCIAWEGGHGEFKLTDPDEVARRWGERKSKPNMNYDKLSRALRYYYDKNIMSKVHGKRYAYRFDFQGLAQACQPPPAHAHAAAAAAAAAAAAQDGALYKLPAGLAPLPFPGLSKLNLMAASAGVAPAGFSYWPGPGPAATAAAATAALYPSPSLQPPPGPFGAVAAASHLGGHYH
Summary of the method: as §1

ETV5 = ETV5 (Homo sapiens, UniProt P41161 1-510); conditions: protein: recombinant; tags: N-terminal GST; dsDNA, one strand shown
Sequence of ETV5 (P41161 whole entry): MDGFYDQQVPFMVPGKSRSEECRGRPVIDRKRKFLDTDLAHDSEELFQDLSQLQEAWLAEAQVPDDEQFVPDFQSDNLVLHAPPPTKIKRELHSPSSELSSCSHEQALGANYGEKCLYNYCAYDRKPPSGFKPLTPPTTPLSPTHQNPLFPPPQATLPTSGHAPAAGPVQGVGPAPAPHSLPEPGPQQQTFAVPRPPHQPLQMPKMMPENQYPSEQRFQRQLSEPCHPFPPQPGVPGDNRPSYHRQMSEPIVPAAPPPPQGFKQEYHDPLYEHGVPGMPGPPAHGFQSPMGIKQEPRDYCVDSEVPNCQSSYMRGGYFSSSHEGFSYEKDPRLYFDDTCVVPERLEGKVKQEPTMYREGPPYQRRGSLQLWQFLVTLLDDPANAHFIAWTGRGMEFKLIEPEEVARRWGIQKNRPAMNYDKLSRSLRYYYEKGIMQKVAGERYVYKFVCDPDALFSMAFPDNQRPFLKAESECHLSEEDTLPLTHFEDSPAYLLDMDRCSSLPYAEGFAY
Summary of the method: as §1

HSF1 = HSF1 (Homo sapiens, UniProt Q00613 1-529); conditions: protein: recombinant; tags: N-terminal GST; chain copies: 3; dsDNA, one strand shown
Sequence of HSF1 (Q00613 whole entry): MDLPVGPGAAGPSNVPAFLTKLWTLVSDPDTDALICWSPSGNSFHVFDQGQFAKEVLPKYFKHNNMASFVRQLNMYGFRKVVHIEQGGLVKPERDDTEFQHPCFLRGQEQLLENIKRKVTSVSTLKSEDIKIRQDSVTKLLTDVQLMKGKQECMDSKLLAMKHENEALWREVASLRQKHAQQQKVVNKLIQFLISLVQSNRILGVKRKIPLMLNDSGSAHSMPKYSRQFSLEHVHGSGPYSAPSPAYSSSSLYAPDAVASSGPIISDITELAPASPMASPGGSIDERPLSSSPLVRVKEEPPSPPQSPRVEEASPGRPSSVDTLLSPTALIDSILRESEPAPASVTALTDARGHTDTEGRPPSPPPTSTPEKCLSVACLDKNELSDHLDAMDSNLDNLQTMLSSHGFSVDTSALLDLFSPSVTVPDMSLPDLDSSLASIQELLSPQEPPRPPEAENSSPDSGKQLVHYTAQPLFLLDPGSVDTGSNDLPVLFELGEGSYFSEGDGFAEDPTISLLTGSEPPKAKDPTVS
Summary of the method: as §1

SPIC = target: T8, SPIC (Homo sapiens, UniProt Q8N5J4 1-248); conditions: protein: recombinant; tags: N-terminal GST; dsDNA, one strand shown
T8 sequence: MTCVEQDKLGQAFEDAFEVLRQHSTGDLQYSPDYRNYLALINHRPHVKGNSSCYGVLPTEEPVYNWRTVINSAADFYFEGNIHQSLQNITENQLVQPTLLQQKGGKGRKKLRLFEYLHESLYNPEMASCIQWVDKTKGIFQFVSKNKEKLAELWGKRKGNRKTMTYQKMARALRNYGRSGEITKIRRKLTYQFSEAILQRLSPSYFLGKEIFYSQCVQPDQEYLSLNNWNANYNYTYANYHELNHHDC
Summary of the method: as §1

ELF4 = ELF4 (Homo sapiens, UniProt Q99607 1-663); conditions: protein: recombinant; tags: N-terminal GST; dsDNA, one strand shown
Sequence of ELF4 (Q99607 whole entry): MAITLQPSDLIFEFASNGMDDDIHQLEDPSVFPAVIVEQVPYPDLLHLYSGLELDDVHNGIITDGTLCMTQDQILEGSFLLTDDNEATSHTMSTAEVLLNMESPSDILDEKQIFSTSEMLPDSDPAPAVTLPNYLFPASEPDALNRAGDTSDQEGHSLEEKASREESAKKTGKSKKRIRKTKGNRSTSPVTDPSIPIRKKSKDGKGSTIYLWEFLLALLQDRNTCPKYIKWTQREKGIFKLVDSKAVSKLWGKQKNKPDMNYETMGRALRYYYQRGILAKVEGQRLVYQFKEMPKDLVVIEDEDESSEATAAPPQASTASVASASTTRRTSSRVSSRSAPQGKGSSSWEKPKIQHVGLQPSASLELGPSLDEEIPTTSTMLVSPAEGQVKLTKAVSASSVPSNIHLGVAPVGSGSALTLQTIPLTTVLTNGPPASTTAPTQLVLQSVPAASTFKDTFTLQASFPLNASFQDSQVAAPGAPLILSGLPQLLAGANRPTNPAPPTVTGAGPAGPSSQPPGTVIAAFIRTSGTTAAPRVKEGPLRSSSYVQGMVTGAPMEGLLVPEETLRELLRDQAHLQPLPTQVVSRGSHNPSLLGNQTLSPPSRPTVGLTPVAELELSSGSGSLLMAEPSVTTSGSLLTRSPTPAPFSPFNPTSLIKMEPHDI
Summary of the method: as §1

ELK4 = target: T9, ELK4 (Homo sapiens, UniProt P28324-2 1-405); conditions: protein: recombinant; tags: N-terminal GST; dsDNA, one strand shown
T9 sequence: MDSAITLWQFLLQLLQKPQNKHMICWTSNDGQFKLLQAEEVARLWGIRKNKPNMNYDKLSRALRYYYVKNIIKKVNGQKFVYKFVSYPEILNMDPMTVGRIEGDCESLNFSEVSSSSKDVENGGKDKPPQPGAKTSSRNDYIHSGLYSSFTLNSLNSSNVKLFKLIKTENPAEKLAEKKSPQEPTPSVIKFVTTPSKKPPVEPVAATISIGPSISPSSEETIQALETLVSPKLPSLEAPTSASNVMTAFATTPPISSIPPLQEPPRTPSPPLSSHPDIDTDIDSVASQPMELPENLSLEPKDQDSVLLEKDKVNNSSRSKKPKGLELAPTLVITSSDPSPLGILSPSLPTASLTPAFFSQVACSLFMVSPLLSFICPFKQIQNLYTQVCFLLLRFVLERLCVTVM
Summary of the method: as §1

ETV2 = target: T10, ETV2 (Homo sapiens, UniProt O00321 1-342); conditions: protein: recombinant; tags: N-terminal GST; dsDNA, one strand shown
T10 sequence: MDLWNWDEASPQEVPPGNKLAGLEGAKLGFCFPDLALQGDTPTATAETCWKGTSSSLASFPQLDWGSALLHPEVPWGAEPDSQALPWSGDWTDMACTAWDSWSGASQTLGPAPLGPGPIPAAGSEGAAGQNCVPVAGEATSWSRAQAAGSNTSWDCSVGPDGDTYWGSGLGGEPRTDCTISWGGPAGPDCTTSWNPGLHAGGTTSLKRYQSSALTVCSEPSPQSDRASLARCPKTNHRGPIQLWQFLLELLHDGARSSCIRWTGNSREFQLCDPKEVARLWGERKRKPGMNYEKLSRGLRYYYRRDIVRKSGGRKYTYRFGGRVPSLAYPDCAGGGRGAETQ
Summary of the method: as §1

ELF3 = target: T11, ELF3 (Homo sapiens, UniProt P78545 1-371); conditions: protein: recombinant; tags: N-terminal GST; dsDNA, one strand shown
T11 sequence: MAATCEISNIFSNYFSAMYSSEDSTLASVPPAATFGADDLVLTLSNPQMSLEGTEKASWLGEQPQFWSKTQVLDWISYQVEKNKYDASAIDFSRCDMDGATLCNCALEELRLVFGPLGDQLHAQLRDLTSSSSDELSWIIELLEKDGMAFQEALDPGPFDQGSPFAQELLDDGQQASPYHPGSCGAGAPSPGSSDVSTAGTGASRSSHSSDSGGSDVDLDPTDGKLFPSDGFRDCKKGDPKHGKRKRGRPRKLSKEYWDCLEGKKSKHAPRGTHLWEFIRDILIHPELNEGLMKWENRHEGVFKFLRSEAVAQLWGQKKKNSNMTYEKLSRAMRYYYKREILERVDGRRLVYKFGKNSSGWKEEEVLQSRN
Summary of the method: as §1

CRX = CRX (Homo sapiens, UniProt O43186 1-299); conditions: protein: recombinant; tags: N-terminal GST; dsDNA, one strand shown
Sequence of CRX (O43186 whole entry): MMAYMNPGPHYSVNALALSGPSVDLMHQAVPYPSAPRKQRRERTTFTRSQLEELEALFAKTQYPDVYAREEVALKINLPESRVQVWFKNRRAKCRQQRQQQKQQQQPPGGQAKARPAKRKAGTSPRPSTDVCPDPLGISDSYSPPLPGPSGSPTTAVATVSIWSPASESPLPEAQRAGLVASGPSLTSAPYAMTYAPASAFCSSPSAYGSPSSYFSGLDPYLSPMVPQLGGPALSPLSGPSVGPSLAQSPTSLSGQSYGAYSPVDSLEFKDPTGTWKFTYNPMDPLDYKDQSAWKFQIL
Summary of the method: as §1

ETV1 = ETV1 (Homo sapiens, UniProt P50549 1-477); conditions: protein: recombinant; tags: N-terminal GST; dsDNA, one strand shown
Sequence of ETV1 (P50549 whole entry): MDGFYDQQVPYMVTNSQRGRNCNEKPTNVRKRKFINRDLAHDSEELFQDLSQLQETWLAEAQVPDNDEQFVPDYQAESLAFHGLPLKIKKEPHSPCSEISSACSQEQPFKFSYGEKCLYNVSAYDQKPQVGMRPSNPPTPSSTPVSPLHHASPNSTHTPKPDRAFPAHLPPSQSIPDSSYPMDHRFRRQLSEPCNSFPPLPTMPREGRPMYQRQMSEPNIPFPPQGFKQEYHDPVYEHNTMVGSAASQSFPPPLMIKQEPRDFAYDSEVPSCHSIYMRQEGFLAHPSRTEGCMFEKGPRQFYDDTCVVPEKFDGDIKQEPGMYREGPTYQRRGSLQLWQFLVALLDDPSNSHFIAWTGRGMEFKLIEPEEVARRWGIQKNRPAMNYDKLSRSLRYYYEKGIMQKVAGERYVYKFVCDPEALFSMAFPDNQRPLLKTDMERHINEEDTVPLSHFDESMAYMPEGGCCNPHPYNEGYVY
Summary of the method: as §1

## CCTTTG
FLI1
  binding signal: 1.32 fold enrichment (6-mer frequency, TF over GST control)
ELK1
  binding signal: 1.3 fold enrichment (6-mer frequency, TF over GST control)
GABPA
  binding signal: 1.4 fold enrichment (6-mer frequency, TF over GST control)
ERG
  binding signal: 1.37 fold enrichment (6-mer frequency, TF over GST control)
ELF1
  binding signal: 1.38 fold enrichment (6-mer frequency, TF over GST control)
EHF
  binding signal: 1.42 fold enrichment (6-mer frequency, TF over GST control)
SPI1
  binding signal: 1.47 fold enrichment (6-mer frequency, TF over GST control)
SPIB
  binding signal: 1.28 fold enrichment (6-mer frequency, TF over GST control)
ELK3
  binding signal: 1.18 fold enrichment (6-mer frequency, TF over GST control)
FEV
  binding signal: 1.31 fold enrichment (6-mer frequency, TF over GST control)
ETV5
  binding signal: 1.3 fold enrichment (6-mer frequency, TF over GST control)
HSF1
  binding signal: 1.21 fold enrichment (6-mer frequency, TF over GST control)
SPIC
  binding signal: 1.38 fold enrichment (6-mer frequency, TF over GST control)
ELF4
  binding signal: 1.36 fold enrichment (6-mer frequency, TF over GST control)
ELK4
  binding signal: 1.19 fold enrichment (6-mer frequency, TF over GST control)
ETV2
  binding signal: 1.24 fold enrichment (6-mer frequency, TF over GST control)
ELF3
  binding signal: 1.27 fold enrichment (6-mer frequency, TF over GST control)
CRX
  binding signal: 1.09 fold enrichment (6-mer frequency, TF over GST control)
ETV1
  binding signal: 1.42 fold enrichment (6-mer frequency, TF over GST control)
